MCF10A rereplic: induces DNA re-replication in MCF 10a normal breast cells; hit rate 2.9% among 350,000; Potency, µM (top dose mostly 46.1 µM), hits mostly activators; AID 624296; MCF 10A DNA re-replication, Hoechst nuclear intensity, 48 h; note: nearly all actives have a fitted effect of over 50% in size
TSG101-PTAP inh: blocks PTAP/TSG101 interaction to inhibit HIV-1 budding. Q99816. Fluorescence polarization, FITC-PTAP peptide / Tsg101 binding. Potency, µM (titrated, usually from 115 µM), most hits filed as inhibitors. 340,000 tested, under 10 active. AID 493005; active = well fitted inhibition curve with a large enough effect in the main read-out, with a control signal flat, not every such curve was filed as active; inconclusive = small, poorly fitted or top-dose-only effect, or effect the other way, or a change in a side signal; inactive = no such curve, though single readings can be large or run the other way
Target sequence (Q99816 whole entry, looked up): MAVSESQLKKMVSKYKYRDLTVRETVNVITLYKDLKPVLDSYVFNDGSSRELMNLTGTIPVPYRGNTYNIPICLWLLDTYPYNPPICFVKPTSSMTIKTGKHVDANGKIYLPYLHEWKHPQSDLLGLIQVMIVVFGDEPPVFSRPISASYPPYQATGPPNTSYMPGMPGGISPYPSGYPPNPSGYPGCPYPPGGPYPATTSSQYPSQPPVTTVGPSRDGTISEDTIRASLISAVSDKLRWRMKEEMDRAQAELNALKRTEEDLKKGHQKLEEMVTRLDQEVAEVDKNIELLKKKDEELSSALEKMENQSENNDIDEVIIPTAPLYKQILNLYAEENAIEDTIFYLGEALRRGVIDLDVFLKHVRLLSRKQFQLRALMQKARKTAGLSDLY
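Fluorescence polarization binding of Tsg101 binding domain (10 uM final) to FITC-labeled PTAP peptide (50 nM final) in HEPES pH 7.5 buffer with NaCl, Tween 20, EDTA, TCEP. Compounds added before peptide; binding 20 min at RT.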
KB-3-1 tox: KB-3-1 parental cell cytotoxicity. Potency, µM (doses to about 46.1 µM), most hits filed as cytotoxic. AID 1347075. KB-3-1 viability, CellTiter-Glo ATP luminescence, 72 h. hit rate 1.4% among 400,000; note: nearly all actives have a fitted effect of over 60% in size
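Here the drug-naive KB-3-1 line serves as comparator for MDR sub-line selectivity; cells received compound titrations, 72 h at 37 °C, then CellTiter-Glo readout.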
RGS4 inhibitor: blocks human RGS4-accelerated GTP hydrolysis | P49798 | Transcreener GDP fluorescence polarization, RGS4-accelerated GTP hydrolysis | Potency, µM (titrated, usually from 114 µM), actives largely listed as inhibitors | hit rate 0.039% among 390,000; note: nearly all actives have a fitted effect of over 75% in size
Target sequence (P49798 whole entry, looked up): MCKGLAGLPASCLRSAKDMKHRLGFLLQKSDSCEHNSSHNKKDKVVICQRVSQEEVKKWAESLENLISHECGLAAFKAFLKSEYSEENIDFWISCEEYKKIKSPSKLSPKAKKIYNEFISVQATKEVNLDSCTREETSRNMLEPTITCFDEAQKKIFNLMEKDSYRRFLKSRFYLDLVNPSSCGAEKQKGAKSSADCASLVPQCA
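MLSMR compounds (23 nl, pin-transferred) preincubated 10 min at room temperature with a 500nM (2x) first reagent, then RGS4 at 900nM (2x) plus Transcreener GDP mix added; fluorescence polarization (620/688 nm) read before and after 90 min at 30 °C.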
KB-V1 MDR tox: KB-V1 MDR subline cytotoxicity; KB-V1 MDR cells viability, CellTiter-Glo, 72 h; Potency, µM (titrated, usually from 46.1 µM), most hits filed as cytotoxic; hit rate 3.4% among 400,000; note: nearly all actives have a fitted effect of over 60% in size
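qHTS viability screen in drug-selected KB-V1 MDR cells: 72 h compound treatment at 37 degrees C, ATP luminescence end point.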
SW480 rereplic: induces DNA re-replication in SW480 colon adenocarcinoma cells | SW480 DNA re-replication, Hoechst DNA content imaging, 48 h | Potency, µM (highest dose often 46.1 µM), hits mostly activators | hit rate 1.8% among 340,000; note: nearly all actives have a fitted effect of over 55% in size
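Compounds, transferred as 23 nL by pin tool, were incubated with cells for 48 hr; DNA content per nucleus was then quantified by Hoechst staining and fluorescence plate imaging.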
A number is an active result; [ ] = remark or other dose. Sampled rows, rich in hits. Any-hit rate of the full collection: about 6.6%. Unless noted, calls come from the whole dose curve; as a rule, active = well fitted curve in the direction sought with a large enough effect; inconclusive = small, poorly fitted or top-dose-only effect, or another doubt; inactive = no such curve, though single readings can be large; an effect the other way counts as inactive or inconclusive.

How did O=C(Nc1ccc(OC(F)(F)F)cc1)C1CCN(S(=O)(=O)c2cccs2)CC1 do in these assays?
KB-3-1 tox: 21µM; RGS4 inhibitor: inactive; KB-V1 MDR tox: inactive

Results for CC(=O)Nc1c(-c2ccccc2)c2cc(Br)ccc2[nH]c1=O ?
MCF10A rereplic: 0.73µM; TSG101-PTAP inh: inactive; KB-3-1 tox: inactive; RGS4 inhibitor: inactive; KB-V1 MDR tox: inactive; SW480 rereplic: inactive

Results for Cc1ccc(C)c(CN2C(=O)c3ccccc3S(=O)c3ccc(C(=O)N4CCCCC4)cc32)c1 (configuration not stated) ?
KB-3-1 tox: inactive; RGS4 inhibitor: inactive; KB-V1 MDR tox: inactive

What do the screens show for `Nc1nn(-c2ccccc2)c(N)c1N=Nc1ccc2c(c1)OCO2`?
MCF10A rereplic: inconclusive; TSG101-PTAP inh: inactive; KB-3-1 tox: 7.31µM; RGS4 inhibitor: inactive; KB-V1 MDR tox: 3.26µM; SW480 rereplic: 16.4µM

Results for CCc1ccc(CN(Cc2ccco2)C(=O)c2cc(-c3ccc(C)c(F)c3)on2)cc1 ?
RGS4 inhibitor: inactive

Results for O=C(Nc1ncccn1)c1ccc([N+](=O)[O-])o1 ?
MCF10A rereplic: 9.2µM; TSG101-PTAP inh: inactive; KB-3-1 tox: inconclusive; RGS4 inhibitor: inactive; KB-V1 MDR tox: inactive; SW480 rereplic: inconclusive

Results for CC(=O)c1cccc(NC(=O)c2sc(-n3nc(C)c(Cc4ccc5c(c4)OCO5)c3C)nc2C)c1 ?
RGS4 inhibitor: inactive

How did CCCn1cnc2c(sc3nc4c(cc32)CSC(C)(C)C4)c1=O do in these assays?
MCF10A rereplic: inactive; TSG101-PTAP inh: inactive; KB-3-1 tox: inactive; RGS4 inhibitor: inactive; KB-V1 MDR tox: inactive; SW480 rereplic: inactive

Results for CCCOC(=O)CN1C(=O)c2ccc(C(=O)OCCC)cc2C1=O ?
MCF10A rereplic: inactive; TSG101-PTAP inh: inactive; KB-3-1 tox: inactive; RGS4 inhibitor: inactive; KB-V1 MDR tox: inactive; SW480 rereplic: inactive

What do the screens show for `O=C(CCl)N(c1ccccc1)c1c[nH]c2ccccc12`?
MCF10A rereplic: 15µM; TSG101-PTAP inh: inactive; KB-3-1 tox: 16µM; RGS4 inhibitor: inactive; KB-V1 MDR tox: 16µM; SW480 rereplic: inconclusive

What do the screens show for `Nc1c(C(=O)CSc2nc3ccccc3o2)c(=O)[nH]c(=O)n1C1CC1`?
MCF10A rereplic: inconclusive; TSG101-PTAP inh: inactive; KB-3-1 tox: 1.3µM; RGS4 inhibitor: inactive; KB-V1 MDR tox: inactive; SW480 rereplic: inactive

How did O=C(Nc1nc2c(F)cccc2s1)c1ccc(S(=O)(=O)N2CCCc3ccccc32)cc1 do in these assays?
KB-3-1 tox: inactive; RGS4 inhibitor: inactive; KB-V1 MDR tox: inactive

How did COc1cc(C(=O)Nc2ccc(C)cc2)c2ccccc2n1 do in these assays?
MCF10A rereplic: 5.8µM; TSG101-PTAP inh: inactive; KB-3-1 tox: 0.82µM; RGS4 inhibitor: inactive; KB-V1 MDR tox: inconclusive; SW480 rereplic: 20.6µM

How did Cc1noc2ncnc(N3CCCC3)c12 do in these assays?
MCF10A rereplic: inconclusive; TSG101-PTAP inh: inactive; KB-3-1 tox: inactive; RGS4 inhibitor: inactive; KB-V1 MDR tox: inactive; SW480 rereplic: inactive

Results for Cc1sc2ncnc(N3CCC(C(=O)Nc4ccc(OC(F)F)c(Cl)c4)CC3)c2c1C ?
MCF10A rereplic: inconclusive; TSG101-PTAP inh: inactive; KB-3-1 tox: inactive; RGS4 inhibitor: inactive; KB-V1 MDR tox: inactive; SW480 rereplic: inactive

How did O=C(N/N=C/c1cccc(F)c1)c1ccc(Cl)cc1 do in these assays?
MCF10A rereplic: inactive; TSG101-PTAP inh: inactive; KB-3-1 tox: inactive; RGS4 inhibitor: inactive; KB-V1 MDR tox: inactive; SW480 rereplic: inactive

Results for CN(Cc1ccccc1)C(=O)c1ccc([N+](=O)[O-])o1 ?
MCF10A rereplic: 16µM; TSG101-PTAP inh: inactive; KB-3-1 tox: inactive; RGS4 inhibitor: inactive; KB-V1 MDR tox: inconclusive; SW480 rereplic: 6.5µM

What do the screens show for `CCn1c(SCC(=O)c2ccc(Cl)cc2)nnc1-c1cccs1`?
MCF10A rereplic: inactive; TSG101-PTAP inh: inactive; KB-3-1 tox: inactive; RGS4 inhibitor: inconclusive; KB-V1 MDR tox: inconclusive; SW480 rereplic: inactive

What do the screens show for `CNc1nc2c(c(=O)n(C)c(=O)n2C)n1CC(O)COc1ccc(OC)cc1` (configuration not stated)?
KB-3-1 tox: inconclusive; RGS4 inhibitor: inactive; KB-V1 MDR tox: inactive

How did Cc1nc(NCc2ccco2)[nH]c(=O)c1CCC(C)C do in these assays?
MCF10A rereplic: inactive; TSG101-PTAP inh: inactive; KB-3-1 tox: inactive; RGS4 inhibitor: inactive; KB-V1 MDR tox: inactive; SW480 rereplic: inactive

How did Cc1c(C(=O)OCC(=O)NCCN2C(=O)CSC2=O)oc2c1ccc1ccccc12 do in these assays?
MCF10A rereplic: inconclusive; TSG101-PTAP inh: inactive; KB-3-1 tox: inactive; RGS4 inhibitor: inactive; KB-V1 MDR tox: 23µM; SW480 rereplic: inconclusive

Results for Cc1nn(CC(=O)Nc2ccc(Cl)cc2)c(=O)c2cc(-c3ccccc3)nn12 ?
MCF10A rereplic: 21µM; TSG101-PTAP inh: inactive; KB-3-1 tox: inactive; RGS4 inhibitor: inactive[11.4 µM]; KB-V1 MDR tox: inactive; SW480 rereplic: 15µM

How did CCOc1ccc(NC(=O)c2cc3ccccc3cc2OC)cc1 do in these assays?
MCF10A rereplic: inconclusive; TSG101-PTAP inh: inactive; KB-3-1 tox: inconclusive; RGS4 inhibitor: inactive; KB-V1 MDR tox: inconclusive; SW480 rereplic: inconclusive

Results for Cc1sc(NC(=O)CSC2=NCCS2)nc1-c1ccccc1 ?
MCF10A rereplic: 8.91µM; TSG101-PTAP inh: inactive; KB-3-1 tox: inactive; RGS4 inhibitor: inactive; KB-V1 MDR tox: inactive; SW480 rereplic: inactive

What do the screens show for `CCOc1ccc(CNC(=O)c2c(C)nn(-c3ccc(F)cc3)c2-n2cccc2)cc1`?
KB-3-1 tox: inconclusive; RGS4 inhibitor: inactive; KB-V1 MDR tox: 13µM

How did N=c1oc2ccc3ccccc3c2cc1C(N)=S do in these assays?
MCF10A rereplic: 12µM; TSG101-PTAP inh: inactive; KB-3-1 tox: inactive; RGS4 inhibitor: inactive; KB-V1 MDR tox: inactive; SW480 rereplic: inconclusive

What do the screens show for `Fc1ccccc1NC(=S)Nc1cccc2cnccc12`?
MCF10A rereplic: inactive; TSG101-PTAP inh: inactive; KB-3-1 tox: inconclusive; RGS4 inhibitor: inconclusive; KB-V1 MDR tox: 23µM; SW480 rereplic: inactive

How did CCCc1c(-c2ccc(Cl)cc2)ncn1Cc1ccccc1OC do in these assays?
KB-3-1 tox: 16µM; KB-V1 MDR tox: 18µM
